14 compounds from PubChem BioAssay (NCATS) can be followed below.

A short description of assay [1]: S16 Schwann cell viability assay (CellTiter-Glo assay) (AID 624031).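 Also: native untransfected S16 rat Schwann cells; nearly all actives have a fitted effect of over 70% in size.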 Summed up: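 Concentration-effect curves come from CellTiter-Glo luminescence of S16 rat Schwann cells after 24 h compound exposure. Each reading was normalized to DMSO wells (0%) and wells without cells, and curves were ranked by r2 and response magnitude.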
A general note: ATP-based viability assays read luminescence as a measure of living cells.

In a further assay the test system is 3D7. Put plainly: qHTS profiling for inhibitors of Plasmodium falciparum proliferation (AID 504749). Also: nearly all actives have a fitted effect of over 60% in size. Also: potency is read from the fitted curve at half-maximal effect. The conditions noted are these: P. falciparum in erythrocytes, SYBR Green DNA, 72 h; series mostly up to 12.8 µM. Summed up:
(§1)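 Quantitative HTS: compounds pinned into medium, infected erythrocytes added (0.3% parasitemia, 2.5% hematocrit), 72 h culture at 37 C under 5% CO2. Saponin/Triton lysis with SYBR Green I, overnight RT, then fluorescence read.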
(In general: qHTS replaces the single test concentration by a dilution series.)

In the next assay the test system is AS120. Described as above. The following applies: P. falciparum in erythrocytes, SYBR Green DNA, 72 h; series mostly up to 12.8 µM. Summed up: as §1
The subject of the next assay is ATS189. The description is as above. The conditions noted are these: P. falciparum in erythrocytes, SYBR Green DNA, 72 h; series mostly up to 12.8 µM. Summed up:
as §1

A further assay relates to CP185. The assay is described as above. The following applies: P. falciparum in erythrocytes, SYBR Green DNA, 72 h; series mostly up to 12.8 µM. Summed up:
as §1

The next assay concerns CP192. Described as above. The conditions noted are these: P. falciparum in erythrocytes, SYBR Green DNA, 72 h; series mostly up to 12.8 µM. Summed up:
as §1

A further assay deals with CP252. The description is as above. The following applies: P. falciparum in erythrocytes, SYBR Green DNA, 72 h; series mostly up to 12.8 µM. Summed up: as §1
A further assay concerns CP266. The assay is described as above. The following applies: P. falciparum in erythrocytes, SYBR Green DNA, 72 h; series mostly up to 12.8 µM. In short, it runs like this:
as §1

In the next assay the test system is CP268. The assay is described as above. The conditions noted are these: P. falciparum in erythrocytes, SYBR Green DNA, 72 h; series mostly up to 12.8 µM. Summed up: as §1
In another assay the test system is CP286. The description is as above. The following applies: P. falciparum in erythrocytes, SYBR Green DNA, 72 h; series mostly up to 12.8 µM. In short, it runs like this:
as §1

The next assay relates to CP297. The assay is described as above. The conditions noted are these: P. falciparum in erythrocytes, SYBR Green DNA, 72 h; series mostly up to 12.8 µM. Summed up:
as §1

The next assay concerns CP315. Described as above. The conditions noted are these: P. falciparum in erythrocytes, SYBR Green DNA, 72 h; series mostly up to 12.8 µM. In short, it runs like this:
as §1

The next assay deals with Dd2. The description is as above. The conditions noted are these: P. falciparum in erythrocytes, SYBR Green DNA, 72 h; series mostly up to 12.8 µM. In short, it runs like this: as §1
The next assay relates to ECU. Described as above. The following applies: P. falciparum in erythrocytes, SYBR Green DNA, 72 h; series mostly up to 12.8 µM. Summed up:
as §1

The test system of a further assay is HB3. The assay is described as above. The conditions noted are these: P. falciparum in erythrocytes, SYBR Green DNA, 72 h; series mostly up to 12.8 µM. Summed up: as §1
A further assay deals with N140. The description is as above. The following applies: P. falciparum in erythrocytes, SYBR Green DNA, 72 h; series mostly up to 12.8 µM. In short, it runs like this:
as §1

The next assay deals with PAD. Described as above. The following applies: P. falciparum in erythrocytes, SYBR Green DNA, 72 h; series mostly up to 12.8 µM. In short, it runs like this:
as §1

A further assay deals with PC15. The assay is described as above. The conditions noted are these: P. falciparum in erythrocytes, SYBR Green DNA, 72 h; series mostly up to 12.8 µM. Summed up: as §1
The subject of a further assay is TAB113. The description is as above. The conditions noted are these: P. falciparum in erythrocytes, SYBR Green DNA, 72 h; series mostly up to 12.8 µM. In short, it runs like this: as §1
The next assay concerns W2. The assay is described as above. The conditions noted are these: P. falciparum in erythrocytes, SYBR Green DNA, 72 h; series mostly up to 12.8 µM. Summed up:
as §1

Inconclusive results are not listed. Activity calls are given as the source filed them. Calls follow the shape of the dose curve; as a rule, active = well fitted curve in the direction sought with a large enough effect; inconclusive = small, poorly fitted or top-dose-only effect, or another doubt; inactive = no such curve, though single readings can be large; an effect the other way counts as inactive or inconclusive.

Turning to `CC(C)(C)NC[C@H](O)COc1cccc2c1C[C@@H](O)[C@@H](O)C2`, the compound was classed as inactive in [1]. The Potency result with 3D7, in the assay with AS120, in the assay with ATS189, in the assay with CP185, with CP192 and with CP252 was “inactive” throughout. The Potency entry with CP266, in the assay on CP268, in the assay on CP286, in the assay on CP297, in the assay on CP315 and in the assay on Dd2 was “inactive” in each case. Further, the Potency result in the assay on ECU, in the assay with HB3, in the assay on N140, in the assay on PAD, with PC15 and in the assay on TAB113 was “inactive” in each case. For the same compound, in the assay on W2, the Potency result is “inactive”.
In the case of `CCOC(=O)O[C@]1(C(=O)COC(=O)CC)CC[C@@H]2[C@@H]3CCC4=CC(=O)C=C[C@@]4(C)[C@H]3[C@H](O)C[C@]21C`, the result in assay [1] was inactive. Also, the Potency entry in the assay on 3D7, in the assay on AS120, with ATS189, in the assay on CP185, with CP192 and with CP252 was “inactive” throughout. The Potency entry in the assay on CP266, with CP268, in the assay with CP286, in the assay with CP297, in the assay on CP315 and in the assay with Dd2 was “inactive” each time. For the same compound, the Potency result in the assay on ECU, with HB3, with N140, with PAD, in the assay on PC15 and in the assay with TAB113 was “inactive” each time.
Take `Clc1ccc(CC[C@H](Cn2ccnc2)Sc2c(Cl)cccc2Cl)cc1`: the outcome in assay [1] was inactive. For the same compound, the Potency in the assay on AS120 was 2.24 µM (active); in the assay on CP297 it was 5.1 µM (active); in the assay on Dd2, 3.55 µM (active); with ECU, 3.55 µM (active); in the assay on HB3, 3.55 µM (active); in the assay on N140 it was 3.16 µM (active). The results for the Potency in the assay on PAD, in the assay with TAB113 and in the assay with W2 were 3.55 µM (active), 3.55 µM (active) and 2.03 µM (active), respectively.
For `CC(=O)OCC(=O)[C@@]12OC(C)(C)O[C@@H]1C[C@H]1[C@H]3C[C@H](F)C4=CC(=O)C=C[C@@]4(C)[C@]3(F)[C@H](O)C[C@@]12C`, in assay [1], the call was inactive. Also, the Potency result in the assay on 3D7, in the assay with AS120, with ATS189, in the assay on CP185, with CP192 and in the assay with CP252 was “inactive” each time. Moreover, the Potency result in the assay on CP266, in the assay on CP268, with CP286, in the assay with CP297, in the assay on CP315 and in the assay with Dd2 was “inactive” each time. In addition, the Potency entry in the assay with ECU, in the assay on HB3, with N140, in the assay on PAD, with PC15 and with TAB113 was “inactive” in each case. The Potency result in the assay on W2 is “inactive”.
For `CC1(C)O[C@@H]2C[C@H]3[C@H]4C[C@H](F)C5=CC(=O)CC[C@]5(C)[C@@H]4[C@H](O)C[C@]3(C)[C@]2(C(=O)CO)O1`, the outcome in [1] was inactive. For the same compound, the Potency result in the assay with 3D7, in the assay with AS120, with ATS189, with CP185, in the assay on CP252 and in the assay with CP266 was “inactive” throughout. In addition, the Potency result in the assay on CP268, in the assay on CP286, with CP297, with CP315, with Dd2 and in the assay on ECU was “inactive” throughout. Besides, the Potency result in the assay with HB3, with N140, in the assay on PAD, in the assay on PC15, in the assay with TAB113 and with W2 was “inactive” throughout.
Consider `Cc1onc(-c2ccccc2Cl)c1C(=O)N[C@H]1C(=O)N2[C@H]1SC(C)(C)[C@H]2C(=O)O`, for which, in assay [1], the call was inactive. In addition, the Potency entry in the assay with 3D7, in the assay with AS120, in the assay on ATS189, in the assay with CP185, in the assay with CP192 and with CP252 was “inactive” in each case. The Potency result with CP268, in the assay on CP286, with CP297, in the assay with CP315, with Dd2 and in the assay on ECU was “inactive” in each case. For the same compound, the Potency result in the assay on HB3, in the assay with N140, in the assay on PAD, in the assay with PC15, in the assay on TAB113 and in the assay on W2 was “inactive” throughout.
With `CN[C@H]1[C@@H](O)[C@@H](NC)[C@@H]2O[C@@]3(O)C(=O)C[C@@H](C)O[C@H]3O[C@H]2[C@H]1O`, in assay [1], the compound was classed as inactive. Further, the Potency entry in the assay with 3D7, in the assay with AS120, with ATS189, in the assay with CP185, with CP192 and in the assay with CP252 was “inactive” in each case. Besides, the Potency entry in the assay on CP266, in the assay on CP268, in the assay with CP286, in the assay with CP297, with CP315 and in the assay on Dd2 was “inactive” throughout. Also, the Potency entry in the assay on ECU, in the assay with HB3, in the assay on N140, in the assay with PAD, with PC15 and with TAB113 was “inactive” in each case. Also, the Potency entry with W2 is “inactive”.
`COc1cc2nc(N3CCN(C(=O)[C@@H]4COc5ccccc5O4)CC3)nc(N)c2cc1OC`: in [1], the outcome was inactive. Besides, the Potency entry in the assay with ATS189, with CP252, with CP266, in the assay on CP268, in the assay with CP315 and with PC15 was “inactive” in each case. For the same compound, the Potency in the assay on W2 was 5.36 µM (active).
On to `Cn1nnnc1SCC1=C(C(=O)O)N2C(=O)[C@@H](NC(=O)[C@@H](O)c3ccccc3)[C@@H]2SC1`, for which the call in [1] was inactive. Also, the Potency entry in the assay with 3D7, with AS120, in the assay on ATS189, in the assay on CP185, with CP192 and in the assay with CP252 was “inactive” throughout. The Potency result with CP266, in the assay on CP268, in the assay with CP286, with CP297, with CP315 and with Dd2 was “inactive” in each case. The Potency result in the assay with ECU, with HB3, in the assay on N140, in the assay with PAD, in the assay with PC15 and with TAB113 was “inactive” each time. The Potency entry in the assay on W2 was “inactive”.
`CC[C@](C)(CN(C)C)OC(=O)c1ccccc1`: the compound was classed as inactive in assay [1]. Further, the Potency entry in the assay with 3D7, in the assay with AS120, with ATS189, with CP185, in the assay with CP192 and with CP252 was “inactive” each time. Moreover, the Potency entry in the assay on CP266, with CP268, in the assay on CP286, in the assay with CP297, with CP315 and in the assay on ECU was “inactive” throughout. The Potency entry in the assay on HB3, in the assay with N140, in the assay with PAD, in the assay on PC15 and in the assay with TAB113 was “inactive” throughout. The figures for the Potency in the assay with Dd2 and in the assay with W2 were 5.01 µM (active) and 2.87 µM (active), respectively.
Consider `OCCN1CCN(CCC=C2c3ccccc3Sc3ccc(Cl)cc32)CC1`, for which the Potency result with CP266, with CP268, in the assay on CP297 and in the assay with TAB113 was “inactive” throughout. Further, the Potency is 3.55 µM (active) with CP286, 3.98 µM (active) with Dd2 and 0.721 µM (active) in the assay with W2.
On to `CN1CCN([C@@H](c2ccccc2)c2ccc(Cl)cc2)CC1`, for which the Potency entry in the assay on 3D7, in the assay with CP185, with CP192, in the assay on CP252, in the assay with CP266 and with CP286 was “inactive” in each case. In addition, the Potency result with CP297, in the assay on CP315, in the assay with ECU, in the assay on HB3, with N140 and with PC15 was “inactive” each time. Further, the Potency in the assay with W2 was 2.03 µM (active).
Consider `CNC[C@H](O)c1ccc(OC(=O)C(C)(C)C)c(OC(=O)C(C)(C)C)c1`, for which the outcome in [1] was inactive. Besides, the Potency result in the assay with 3D7, in the assay with AS120, in the assay with ATS189, in the assay with CP185, in the assay on CP192 and in the assay with CP252 was “inactive” each time. The Potency entry with CP266, with CP268, in the assay with CP286, in the assay with CP297, with Dd2 and in the assay on ECU was “inactive” each time. Besides, the Potency result in the assay on HB3, with N140, in the assay with PAD and in the assay with TAB113 was “inactive” each time.
Regarding `CCN1CCC[C@@H](OC(=O)C(c2ccccc2)c2ccccc2)C1`, in [1], the call was inactive. In addition, the Potency result in the assay with 3D7, in the assay with AS120, in the assay with CP192, with CP266, in the assay on CP268 and in the assay with CP286 was “inactive” throughout. The Potency result in the assay with CP297, in the assay on CP315, in the assay on ECU, with HB3 and in the assay with TAB113 was “inactive” each time. The Potency in the assay with W2 was 1.44 µM (active).
